From PubChem BioAssay
Only some compounds are listed: those with a hit (about 4.3% of all), similar ones and a draw of the others.
FAS TE block: FAS thioesterase domain inhibitors, primary screen, biochemical, fluorescence intensity, uHTS | 0.67% of 360,000 active | AID 602261, 2012 | inhibition, % at 15 µM | recombinant FAS-TE, OMFH fluorogenic substrate, fluorescence endpoint | Fatty acid synthase (Homo sapiens), P49327;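 active means compounds whose normalised, plate-corrected inhibition of enzyme fluorescence in the single-dose primary screen is 50% or more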;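 further: 0% = DMSO with enzyme and 100% = substrate without enzyme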
HGIII-sPLA2 inh: human group III sPLA2 inhibitors, primary screen, biochemical, QFRET, BODIPY PC-A2 liposome substrate; QFRET BODIPY PC-A2 liposome hydrolysis, fluorescence; inhibition, % at 12.2 µM; 0.56% of 370,000 active;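 active means inhibition above mean plus 3 SD of compounds lying within the high and low control bounds, cut at about 19% in these data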;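 further: 0% = median of test compound wells and 100% = no enzyme DMSO wells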
ADAM17 inh: ADAM17 inhibitors, primary screen, biochemical, QFRET. recombinant ADAM17, EDANS/DABCYL FRET peptide cleavage. inhibition, % at 6.95 µM. 0.83% of 370,000 active;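 active means inhibition above the mean of compounds lying between control limits plus 3 SD, set per campaign, cut at about 8.5% in these data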;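 further: 0% = DMSO-only wells as the low control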
GRIN3A LBD mod: binders of NR3A ligand-binding domain, primary screen, biophysical, differential scanning fluorimetry, uHTS. 2.5% of 340,000 active. Tm shift relative to glycine control, % at 25 µM. NR3A LBD differential scanning fluorimetry, Tm shift; 0% = protein alone, 100% = glycine-bound protein. Glutamate receptor ionotropic, NMDA 3A (GRIN3A) ligand-binding domain;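 active means melting temperature shift of at least 10% of the positive control shift, at one fixed dose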
ADAM10 inh: human ADAM10 inhibitors, primary screen, biochemical, QFRET, HTS | recombinant ADAM10, EDANS/DABCYL FRET peptide cleavage, 3 h | 0.62% of 370,000 active | inhibition, % at 7 µM | AID 720582, 2013 | Disintegrin and metalloproteinase domain-containing protein 10 (Homo sapiens), O14672;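 active means inhibition above a per-campaign cutoff equal to the mean of compounds falling between control-based bounds plus 3 SD, cut at about 20% in these data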;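 further: 0% = DMSO wells while the 100% control is not disclosed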
An asterisk follows results filed as active; / = no result shown.

SMILES | FAS TE block | HGIII-sPLA2 inh | ADAM17 inh | GRIN3A LBD mod | ADAM10 inh
COc1ccccc1C(=O)NC1CCCCN(Cc2cccc(F)c2)C1=O (configuration not stated) | / | -4 | -1 | / | 3
O=C(OCc1cn(Cc2ccccc2F)nn1)N1CCOCC1 | / | 17 | -8 | / | -10
Cc1ccc(-c2nnn3c2nc(NCCc2ccc(S(N)(=O)=O)cc2)c2ccccc23)cc1 | -9 | 0 | -3 | 86* | -9
COc1ccc(Cn2c(SCc3ccc(C)cc3)nc3cc(OC)c(OC)cc3c2=N)cc1Cl | 31 | -5 | 2 | 2 | -4
CCOC(=O)C1=CN(Cc2cccc(-c3ccc(F)cc3)c2)S(=O)(=O)N(C)C1C (configuration not stated) | 26 | -7 | -3 | 13* | -11
CCOC(=O)Nc1ccc2c(CN(C)Cc3ccc(F)cc3)cc(=O)oc2c1 | -4 | 0 | -29 | 14* | -73
COc1ccc(C(=O)OCC(=O)c2c[nH]c3ccccc23)cc1OC | -6 | -17 | -7 | 1 | -6
COc1ccc(N2CCN(CCCNC(=O)CCc3cccc(F)c3)CC2)cc1 | / | 4 | -2 | / | -4
Cc1ccc(CCN2CC(C(=O)NCc3ccc4c(c3)OCO4)CC2=O)cc1 (configuration not stated) | -5 | 4 | -2 | 0 | 5
COc1ccc(COC(=O)N/N=C/c2cccs2)cc1 | -6 | 3 | -1 | 32* | 8
Cc1ccccc1NC(=S)NC(NC(=O)c1ccco1)C(Cl)(Cl)Cl (configuration not stated) | -8 | 1 | 0 | -10 | -2
C/C(=N\NC(=O)CSCc1ccccc1Br)c1cccc([N+](=O)[O-])c1 | -3 | 1 | 2 | 22* | -1
O=C(CCS(=O)(=O)c1ccccc1)Nc1ccc(-c2nc3ccccc3s2)cc1 | 16 | -10 | -27 | 4 | -99
Cc1ccc(C)c(S(=O)(=O)NC(C)C(=O)Nc2ccc(-c3nc4ccccc4s3)cc2)c1 (configuration not stated) | 14 | 1 | -63 | 25* | -188
COc1ccc(OC)c(/C=C/C(=O)N2C(=O)c3cccc(N)c3C2=O)c1 | -5 | 1 | -92 | 11* | -285
O=C(c1cc(S(=O)(=O)N2CCCCC2)ccc1Cl)N1CCOCC1 | -4 | 1 | -1 | 1 | -3
CCCCCCCCCCCC1=C(O)C(=O)C=C(O)C1=O | 62* | / | / | -14 | /
O=C1CSC(c2ccc(F)cc2)N1c1c(F)cccc1F (configuration not stated) | 0 | -2 | 2 | 0 | 8
CC1(c2ccc(Cl)cc2)NC(=O)N(CC(=O)N2CCCC2)C1=O (configuration not stated) | -7 | 2 | -6 | 11* | -5
O=C(Nc1ccccc1)Nc1cccc(NC(=O)Nc2ccccc2)c1F | 2 | -2 | -3 | 24* | -3
COc1ccc(C(=O)OCC(=O)NC(=O)NCc2ccccc2)cc1[N+](=O)[O-] | 26 | -13 | 1 | 0 | 3
O=[N+]([O-])c1ccc(NCCCN2CCC(C(O)(c3ccccc3)c3ccccc3)CC2)cc1 | / | -17 | 7 | / | 12
O=C(CSc1nc2ccc([N+](=O)[O-])cc2[nH]1)c1ccc2ccccc2c1 | 16 | -52 | 4 | 23* | 11
CC1(C)Oc2ccc3ccc(=O)oc3c2/C(=C/Nc2ccccn2)C1=O | 29 | 2 | -11 | 15* | -14
Cc1cccc(NC(=O)Cn2c(O)c(N=NC(=O)c3ccccc3O)c3ccccc32)c1 | -11 | 6 | 4 | 21* | 0
SMILES | FAS TE block | HGIII-sPLA2 inh | ADAM17 inh | GRIN3A LBD mod | ADAM10 inh
O=C(N/N=C/c1cccc([N+](=O)[O-])c1)c1cc(-c2ccc3c4c(cccc24)CC3)n[nH]1 | 4 | 3 | 0 | 18* | 3
COC(=O)[C@H](Cc1ccccc1)N(Cc1cn(Cc2ccccc2)nn1)S(=O)(=O)c1ccccc1Br | / | -12 | 6 | / | 11
Cc1cc(C)nc(NC(=O)c2csnn2)c1 | -5 | 3 | -7 | -3 | -13
CC1(C)C2CCC1(C)C(OC(=O)CC(=O)O)C2 (configuration not stated) | / | -1 | 0 | 10* | 2
O=C(OC12CCCN(C1)/C(=C/c1ccncc1)C2)c1cccc(F)c1 (configuration not stated) | / | 1 | 0 | / | 0
CCOC(=O)c1sc(=S)n(C)c1NC(=O)c1ccc(F)cc1 | -10 | 13 | -8 | 0 | 6
COc1ccccc1NC(=O)Nc1nc(CC(=O)Nc2ccc(F)cc2)cs1 | 13 | -3 | -1 | 33* | -4
CCOc1ccc(NS(=O)(=O)c2ccc(NS(=O)(=O)c3ccc(SC)cc3)cc2)cc1 | 23 | -133 | 5 | 28* | 17
Cc1noc(C)c1C(=O)Nc1nc(-c2ccccc2Cl)cs1 | 5 | -9 | -2 | -6 | -7
COc1cc2nc(SCc3ccc(C(F)(F)F)cc3)n(Cc3cccs3)c(=N)c2cc1OC | 16 | -1 | -4 | 24* | 0
Cc1ccc(C(=O)NC(C)CCc2ccccc2)cc1[N+](=O)[O-] (configuration not stated) | 74* | -11 | 8 | -1 | 7
Nc1nnc(SCCOc2cccc(Br)c2)s1 | -1 | -2 | -2 | 13* | -1
COc1ccc(NC(=O)c2cccnc2NCCc2ccccc2)cc1 | 17 | -14 | 7 | 18* | 13
COc1ccc(-c2ccc(OC)c([C@H]3[C@H]4C=CC[C@@H](C)[C@@H]4C(=O)N3Cc3ccccc3)c2)cc1OC | 36 | 0 | 2 | -2 | 4
CN1CCN(C(=S)c2ccc(Cl)cc2)CC1 | -3 | -1 | -1 | 10* | 7
CCN(CC)S(=O)(=O)c1cc(C(=O)OCC(=O)Nc2cccc(Br)c2)ccc1F | 30 | -22 | 7 | 18* | 9
COc1ccccc1/C=C/C(=O)OCC(=O)c1cc(C)n(C)c1C | 14 | 14 | -31 | 0 | -104
CCOc1cc(/C=C(/C#N)C(=O)Nc2ccc(O)cc2)cc(Br)c1O | 2 | -6 | 3 | 13* | 4
COc1ccc(-c2csc(NC(=O)Nc3ccccc3)n2)cc1 | -1 | 3 | -4 | 26* | 6
CC(Nc1nc(-c2cccnc2)nc2ccccc12)c1ccc(F)cc1 (configuration not stated) | 17 | -36 | 0 | -1 | -2
Cc1cc(Cl)ccc1Nc1ncccc1C(N)=O | 19 | 2 | 4 | 151* | 6
COc1ccc(/C=N/NC(=O)c2ccc3nc[nH]c3c2)c(OC)c1 | -9 | -3 | -6 | -10 | -14
O=C(Nc1cccc(-c2csc(Nc3cccc(C(F)(F)F)c3)n2)c1)c1ccccc1 | 35 | 5 | 6 | 29* | 13
